Measurements: PubChem BioAssay (NCATS)
Several values for one entry are separate records, joined by “and”; a condition that tells them apart may be missing. Equal entries are not always repeated. Values without a mark were called inactive. Results filed as inconclusive are left out. A call without a number means that no potency is given here. Activity calls are given as the source filed them. Unless noted, calls come from the whole dose curve; as a rule, active = well fitted curve in the direction sought with a large enough effect; inconclusive = small, poorly fitted or top-dose-only effect, or another doubt; inactive = no such curve, though single readings can be large; an effect the other way counts as inactive or inconclusive.

Columns and labels:
[1] = system: PA-1; experiment: Primary qHTS to identify gynecologic anti-cancer compounds using libraries of approved drugs and bioactive compounds (AID 1345084); conditions: Gynecologic cancer cell panel viability, ATPlite luminescence, 48 h; series mostly up to 57.5 µM; note: nearly all actives have a fitted effect of over 55% in size
Procedure, shortened: (§1)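 ATP-based viability (ATPlite), 1,000 cells/well, 16 h pre-incubation, 48 h compound at 37 C, 5% CO2, 15 min RT before read.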

[2] = system: SKOV3; experiment: as above; conditions: Gynecologic cancer cell panel viability, ATPlite luminescence, 48 h; series mostly up to 57.5 µM
Procedure, shortened: as §1

[3] = system: Tov-21-G; experiment: as above; conditions: Gynecologic cancer cell panel viability, ATPlite luminescence, 48 h; series mostly up to 57.5 µM
Procedure, shortened: as §1

[4] = system: Tov112D; experiment: as above; conditions: Gynecologic cancer cell panel viability, ATPlite luminescence, 48 h; series mostly up to 57.5 µM
Procedure, shortened: as §1

[5] = Drug repurposing screens with cells derived from glioblastoma tumor samples (AID 1345199); conditions: GBM patient neurospheres viability, ATP luminescence, 48 h; note: nearly all actives have a fitted effect of over 40% in size; note: potency is the fitted concentration of half-maximal effect
Procedure, shortened: (§2)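 Four patient lines of CD133+ GBM neurospheres were screened at several concentrations; hits were retested in those lines plus three slower-growing GBM lines, using 48-hour treatment and ATP-based viability.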

[6] = system: astro; experiment: as above; conditions: viability, ATP luminescence, 48 h; series mostly up to 45.9 µM
Procedure, shortened: as §2

[7] = molecular target: Nuclear receptor subfamily 1 group I member 2 (Rattus norvegicus) (UniProt Q9R1A7); experiment: qHTS assay for small molecule activators of the rat pregnane X receptor (rPXR) signaling pathway (AID 651751; call rule not given here); conditions: rPXR reporter cells, luciferase (One-Glo), 24 h
Sequence of Nuclear receptor subfamily 1 group I member 2 (Rattus norvegicus) (Q9R1A7 whole entry, looked up): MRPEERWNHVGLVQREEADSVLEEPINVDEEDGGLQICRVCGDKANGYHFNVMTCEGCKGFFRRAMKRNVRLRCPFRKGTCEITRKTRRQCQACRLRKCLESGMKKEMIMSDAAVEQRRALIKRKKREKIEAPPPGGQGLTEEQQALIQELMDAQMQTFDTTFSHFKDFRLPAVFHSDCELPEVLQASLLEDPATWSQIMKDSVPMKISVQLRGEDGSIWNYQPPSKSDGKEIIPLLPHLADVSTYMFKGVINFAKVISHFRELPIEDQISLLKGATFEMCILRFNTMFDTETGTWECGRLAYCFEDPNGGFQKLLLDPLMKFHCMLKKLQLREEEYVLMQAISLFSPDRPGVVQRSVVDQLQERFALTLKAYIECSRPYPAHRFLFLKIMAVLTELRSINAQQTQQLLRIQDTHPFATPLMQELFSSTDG

[8] = qHTS assay for small molecule activators of the human pregnane X receptor (PXR) signaling pathway (AID 720659; call rule not given here)
[9] = at 45.9 µM (top of the series), tumour line B
[10] = at 45.9 µM (top of the series), tumour line D
[11] = at 46 µM (top of the series), tumour line A
[12] = at 21.2 µM (top of the series), tumour line B
[13] = at 21.2 µM (top of the series), tumour line D
[14] = at 21.3 µM (top of the series), tumour line A
[15] = at 46.1 µM (top of the series), tumour line C
[16] = at 91.6 µM (top of the series), tumour line B
[17] = at 91.6 µM (top of the series), tumour line D

COc1cccc([C@@]2(O)CCCC[C@@H]2CN(C)C)c1
Potency [1]: inactive
outcome [2]: inactive
Potency [3]: inactive
Potency [4]: inactive
activity, negative = cell killing [5, 9]: -5.81%
activity, negative = cell killing [5, 10]: 6.21%
activity, negative = cell killing [5, 11]: -29.2%

CNC(C)(C)Cc1ccccc1
Potency [1]: inactive
outcome [2]: inactive
Potency [3]: inactive
Potency [4]: inactive
activity, negative = cell killing [5, 12]: -7.53%
activity, negative = cell killing [5, 13]: -8.31%
activity, negative = cell killing [5, 14]: -29.6%

C[C@H]1[C@@H]2Cc3ccc(O)cc3[C@@]1(C)CCN2C
Potency [1]: inactive
outcome [2]: inactive
Potency [3]: inactive
Potency [4]: inactive
activity, negative = cell killing ([5]; at 231 µM (top of the series), tumour line B): -0.237%
activity, negative = cell killing ([5]; at 231 µM (top of the series), tumour line D): -19.7%
Potency ([5]; tumour line A): 112 µM (active)

CC(=O)OCC1=C(C(=O)O)N2C(=O)[C@@H](N)[C@H]2SC1
Potency [1]: inactive
outcome [2]: inactive
Potency [3]: inactive
Potency [4]: inactive
activity, negative = cell killing [5, 12]: -6.05%
activity, negative = cell killing [5, 13]: -13.7%
activity, negative = cell killing [5, 14]: -21.2%
Potency [6]: inactive

COC(=O)C(Cl)C(=O)OC
Potency [1]: inactive
outcome [2]: inactive
Potency [3]: inactive
Potency [4]: inactive
activity, negative = cell killing [5, 9]: -9.36%
activity, negative = cell killing [5, 10]: -17%
activity, negative = cell killing [5, 11]: -23.7%

COP(=S)(OC)Oc1ccc(S(=O)(=O)N(C)C)cc1
Potency [1]: inactive
outcome [2]: inactive
Potency [3]: inactive
Potency [4]: inactive
activity, negative = cell killing [5, 9]: -4.11%
activity, negative = cell killing [5, 10]: -25%
activity, negative = cell killing [5, 11]: -29.3%
Potency [6]: inactive

CC1(C)C(C=C(Cl)Cl)C1C(=O)OC(C#N)c1cccc(Oc2ccccc2)c1 (stereo not given)
Potency [1]: inactive
outcome [2]: inactive
Potency [3]: inactive
Potency [4]: inactive
activity, negative = cell killing [5, 9]: -16.8%
activity, negative = cell killing [5, 15]: -35.5%
Potency ([5]; tumour line A): 25.1 µM (active)

Nc1ccccc1
Potency [1]: inactive
outcome [2]: inactive
Potency [3]: inactive
Potency [4]: inactive
activity, negative = cell killing [5, 9]: -4.34%
activity, negative = cell killing [5, 10]: -2.5%
activity, negative = cell killing [5, 11]: -28.7%
Potency [6]: inactive
max response [7]: -4.01%
outcome [8]: inactive

COC(=O)[C@@H](N)CCCN/C(N)=N/[N+](=O)[O-]
Potency [1]: inactive
outcome [2]: inactive
Potency [3]: inactive
Potency [4]: inactive
activity, negative = cell killing [5, 9]: 0.524%
activity, negative = cell killing [5, 10]: -1.49%
activity, negative = cell killing [5, 11]: -15.6%
Potency [6]: inactive

CC(C)c1c(CN(C)C(C)Cc2ccccc2)n(C)n(-c2ccccc2)c1=O (stereo not given)
Potency [1]: inactive
outcome [2]: inactive
Potency [3]: inactive
Potency [4]: inactive
activity, negative = cell killing [5, 12]: -20.9%
activity, negative = cell killing [5, 13]: -18.5%
Potency ([5]; tumour line A): 11.2 µM (active)
Potency [6]: inactive

CCC1(CC)C(=O)C=CNC1=O
Potency [1]: inactive
outcome [2]: inactive
Potency [3]: inactive
Potency [4]: inactive
activity, negative = cell killing [5, 9]: -5.96%
activity, negative = cell killing [5, 10]: -8.64%
activity, negative = cell killing [5, 11]: -23.7%
Potency [6]: inactive

CN(C)CCc1c[nH]c2cccc(OP(=O)(O)O)c12
Potency [1]: inactive
outcome [2]: inactive
Potency [3]: inactive
Potency [4]: inactive
activity, negative = cell killing ([5]; at 91.6 µM (top of the series), tumour line A): -30.1%
activity, negative = cell killing [5, 16]: -11.6%
activity, negative = cell killing [5, 17]: -12.3%

C[N+]1(CCF)[C@@H]2CC[C@H]1CC(OC(=O)C(O)(c1ccccc1)c1ccccc1)C2 (stereo not given in full)
Potency [1]: inactive
outcome [2]: inactive
Potency [3]: inactive
Potency [4]: inactive
activity, negative = cell killing [5, 9]: -12.6%
activity, negative = cell killing [5, 10]: -18.1%
Potency ([5]; tumour line A): 11.2 µM (active)
Potency [6]: inactive

O=C1c2ccccc2C(=O)C1C(=O)C(c1ccccc1)c1ccccc1
Potency [1]: inactive
outcome [2]: inactive
Potency [3]: inactive
Potency [4]: inactive
activity, negative = cell killing [5, 9]: -21.4%
activity, negative = cell killing [5, 10]: -28.8%
activity, negative = cell killing [5, 11]: -53.7%
activity, negative = cell killing [5, 15]: -30.6%
outcome [8]: inactive

CCc1cc2c(s1)-n1c(C)nnc1CN=C2c1ccccc1Cl
Potency [1]: inactive
outcome [2]: inactive
Potency [3]: inactive
Potency [4]: inactive
activity, negative = cell killing [5, 9]: -22.1%
activity, negative = cell killing [5, 10]: -8.05%
Potency [6]: inactive

NC(=O)c1cc([N+](=O)[O-])cc([N+](=O)[O-])c1
Potency [1]: inactive
outcome [2]: inactive
Potency [3]: inactive
Potency [4]: inactive
activity, negative = cell killing [5, 9]: -14%
activity, negative = cell killing [5, 10]: -22.7%
Potency [6]: inactive

NNc1ccccc1
Potency [1]: inactive
Potency [3]: inactive
Potency [4]: inactive
activity, negative = cell killing [5, 9]: -3.46%
activity, negative = cell killing [5, 10]: -1.72%
activity, negative = cell killing [5, 11]: -20.5%
activity, negative = cell killing [5, 15]: 11.9%

CC(C)(C)c1ccc(O)cc1
Potency [1]: inactive
Potency [3]: inactive
Potency [4]: inactive
activity, negative = cell killing [5, 9]: -7.29%
activity, negative = cell killing [5, 10]: 7.61%
activity, negative = cell killing [5, 11]: -21%
Potency [6]: inactive

CN1C(=O)CCS(=O)(=O)C1c1ccc(Cl)cc1 (stereo not given)
Potency [1]: inactive
Potency [3]: inactive
Potency [4]: inactive
activity, negative = cell killing [5, 9]: -12.1% and -22.6%
activity, negative = cell killing [5, 10]: -13.6% and -16.2%
activity, negative = cell killing [5, 11]: -23.1% and -4.54%

O=C(O)c1ccc(=O)[nH]c1
Potency [1]: inactive
Potency [3]: inactive
Potency [4]: inactive

O=C(Nc1ccc(Br)cc1)c1cc(Br)cc(Br)c1O
Potency [1]: inactive
outcome [2]: inactive
Potency [3]: inactive
Potency [4]: inactive
Potency [6]: 7.08 µM (active)

COc1ccc2c3c1O[C@H]1[C@H](O)CC[C@H]4[C@@H](C2)N(C)CC[C@@]341
Potency [1]: inactive
outcome [2]: inactive
Potency [3]: inactive
Potency [4]: inactive
activity, negative = cell killing [5, 16]: -15.1%
activity, negative = cell killing [5, 17]: -10.3%
Potency [6]: inactive

O=C(N/N=C/c1ccc([N+](=O)[O-])o1)c1cc([N+](=O)[O-])cc([N+](=O)[O-])c1O
Potency [1]: inactive
outcome [2]: inactive
Potency [3]: inactive
Potency [4]: inactive
activity, negative = cell killing [5, 9]: -13.9%
activity, negative = cell killing [5, 10]: -24.1%
Potency [6]: inactive
